Compound activity (PubChem)
PREPL inh – inhibits the human prolyl oligopeptidase-like enzyme | 320,000 tested, 0.68% active | inhibition, % at 5.96 µM | recombinant PREPL, fluorescence polarization activity-based probe
EBNA-1 inh – blocks EBNA-1 binding to DNA | EBNA-1 DNA binding, fluorescence polarization | 300,000 tested, 0.34% active | inhibition, % at 14.8 µM; in the data active means inhibition above about 28%
LYPLA2 counter – counter-screen for PME1 inhibitors: inhibitors of human LYPLA2 | O95372 | recombinant LYPLA2, FP-Rh probe fluorescence polarization | inhibition, % at 5.9 µM | 320,000 tested, 0.38% active;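 active means inhibition above the screen-wide mean plus 3 SD, limit set per campaign, cut at about 26% in these data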
ZTA DNA inh – blocks Epstein-Barr virus ZTA, an EBNA-1 counter-screen; AID 2234; inhibition, % at 11 µM; P03206; 320,000 tested, 0.15% active; ZTA-DNA binding, fluorescence polarization; in the data active means inhibition above about 33%
Target sequence (P03206 whole entry, looked up): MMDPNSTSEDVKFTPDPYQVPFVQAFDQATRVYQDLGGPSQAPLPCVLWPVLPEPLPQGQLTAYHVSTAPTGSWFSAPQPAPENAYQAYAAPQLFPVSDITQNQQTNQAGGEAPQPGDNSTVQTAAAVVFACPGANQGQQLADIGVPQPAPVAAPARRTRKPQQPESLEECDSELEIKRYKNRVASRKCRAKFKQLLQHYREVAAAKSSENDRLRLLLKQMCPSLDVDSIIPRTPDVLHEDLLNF
LYPLA1 counter – blocks human lysophospholipase 1, a PME1 counter-screen. AID 2174. O75608. 320,000 tested, 0.16% active. inhibition, % at 5.9 µM. recombinant LYPLA1, FP-Rh probe fluorescence polarization;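 active means inhibition above the mean of all tested compounds plus 3 SD, set per campaign, cut at about 14% in these data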;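 further: inhibitors block serine hydrolase probe labeling of LYPLA1 so polarization falls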
Target sequence (O75608 whole entry, looked up): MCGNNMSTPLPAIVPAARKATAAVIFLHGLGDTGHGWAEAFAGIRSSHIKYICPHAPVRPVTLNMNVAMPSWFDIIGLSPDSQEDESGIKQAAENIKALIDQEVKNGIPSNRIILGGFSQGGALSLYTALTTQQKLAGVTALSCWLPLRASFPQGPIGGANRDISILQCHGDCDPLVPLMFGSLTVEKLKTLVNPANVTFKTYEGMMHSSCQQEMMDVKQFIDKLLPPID
PREPL confirm – human PREPL inhibition, confirmation. inhibition, % at 5.96 µM. 2,000 tested, 67% active. shares compounds with PREPL inh. recombinant PREPL, fluorescence polarization activity probe
Large screens that a line does not name were inactive (follow-up assays come after a bar, where shown). This is a sample that favours compounds with a hit; in the whole collection about 1.3% have one here. Unless noted, no stated cut-off is given here; in the data, active means inhibition above about 43%; inactive means the rest.

O=C1NCCn2ccc(=O)cc21	none
CCCCCCCC[n+]1cccc(C(=O)N(CC)CC)c1	none
O=C(Nc1ccc(N2CCN(C(=O)c3ccco3)CC2)cc1)c1ccc(Br)cc1	none
COc1ccc(/C=C/C(=O)NCCCc2ccccc2)cc1	none
COc1ccc(/C=N/Nc2cc(C)nc3ccc(OC)cc23)c(OC)c1	PREPL inh 88.6 | PREPL confirm 80.8
CC(C)(C)NC(=O)CSC(=Nc1cccc(F)c1)NC#N	PREPL inh 64 | PREPL confirm inactive
Cn1cc([N+](=O)[O-])c(C(=O)N2CCN(Cc3ccc4c(c3)OCO4)CC2)n1	none
CCN1CCN(S(=O)(=O)c2ccc(Cl)c(C(=O)N(C)Cc3cccc(Cl)c3Cl)c2)CC1	PREPL inh 55 | PREPL confirm inactive
Cc1ccc(C2CC(c3cccc(Cl)c3)n3nc(N)nc3N2)cc1 (stereo not drawn)	PREPL inh 51.0 | PREPL confirm 51.5
O=C(/C=C/c1ccco1)N1CCN(S(=O)(=O)/C=C/c2ccccc2)CC1	none
Oc1ccccc1-c1nc(NCc2ccco2)c2ccccc2n1	none
CCC(CC)C(=O)Nc1nnc(S(=O)(=O)N2CCCC2)s1	none
Cc1nn(-c2ccc(Br)cc2)c(=O)c2ccccc12	PREPL inh 75 | PREPL confirm inactive
CCn1cnc2sc(C(=O)Nc3ccccc3OC)c(C)c2c1=O	none
C[C@@H](CN1CCC[C@H]1CN1C(N)=NC[C@@H]1Cc1ccccc1)N1C[C@@H](Cc2ccccc2)N(CCc2ccc(Cl)c(Cl)c2)C1=N	PREPL inh 45.9 (no result: EBNA-1 inh, LYPLA2 counter, ZTA DNA inh, LYPLA1 counter) | PREPL confirm inactive
Cc1cccc(OCC(=O)Nc2ccc(N3CCN(C(=O)c4ccccc4)CC3)cc2)c1C	PREPL inh 53 | PREPL confirm 54
NNC(=O)c1csc(Cc2c(Cl)sc3ccc(Cl)cc23)n1	none
O=C(C1=C[C@H](c2ccc(C(F)(F)F)cc2)C[C@H](OCc2ccc(CO)cc2)O1)N1CCN(Cc2ccc3c(c2)OCO3)CC1	PREPL inh 45.8 | PREPL confirm 43.9
CC(C)(C)C(=O)NNC(=O)C1CC1(c1ccccc1)c1ccccc1 (stereo not drawn)	none
COCCNC(=O)C(c1ccc(C)cc1)N(Cc1cccs1)C(=O)CCC(=O)Nc1ccccn1 (stereo not drawn)	none
O=C(NCc1ccccn1)c1ccccc1OCc1ccc(Cl)cc1Cl	none (no result: EBNA-1 inh)
O=C1CCC(C(=O)N2CCCCO2)CN1Cc1ccc(Cl)cc1 (stereo not drawn)	none
COc1cccc(N=Nc2c(N)[nH]n3c(=O)c4c(nc23)CCCC4)c1	PREPL inh 59 | PREPL confirm 57
COCCC(=O)N1CCC(Oc2ccc(C(=O)NCc3nccn3C)cc2)CC1	none
COc1ccc(S(=O)(=O)N(C)c2ccc(C(=O)N3CCN(C)CC3)cc2)cc1	none
Cc1cccc(C2CC(c3ccc(Cl)cc3)Nc3nc(N)nn32)c1 (stereo not drawn)	PREPL inh 51.5 | PREPL confirm 52.4
CC(=O)Nc1ccc(NC(=O)c2cc(=O)c3ccc(C)cc3o2)cc1	none
Cc1ccc2[nH]c3c(c2c1)CCc1cn[nH]c1-3	PREPL inh 46.6 | PREPL confirm inactive
C[C@@H]1CN([C@@H](C)CO)C(=O)Cc2cc(NC(=O)Nc3cccc4ccccc34)ccc2O[C@@H]1CN(C)S(C)(=O)=O	PREPL inh 45 (no result: EBNA-1 inh, LYPLA2 counter, ZTA DNA inh, LYPLA1 counter) | PREPL confirm inactive
O=C1c2ccccc2C(=O)c2c1cccc2N1CCCC1	none
Cc1cccc(CCN2C(N(C)C)=NC[C@@H]2Cc2ccccc2)c1	none (no result: EBNA-1 inh, LYPLA2 counter, ZTA DNA inh, LYPLA1 counter)
CC(=O)C1=C(C)NC(=O)CC1c1ccc(Br)cc1 (stereo not drawn)	none
CC(=O)N1CCN(c2ccc(NCc3cccc(C)c3)cc2)CC1	PREPL inh 59 (no result: EBNA-1 inh) | PREPL confirm inactive
CN(C(=O)c1cc(-c2ccccc2)on1)C1CCCCC1	none
O=C(C1=C[C@@H](c2ccc(C(F)(F)F)cc2)C[C@@H](OCc2ccc(CO)cc2)O1)N1CCN(Cc2ccc3c(c2)OCO3)CC1	PREPL inh 64.3 | PREPL confirm 58.2
CC(C)(O)CC[C@@H](O)[C@](C)(O)[C@H]1CC[C@@]2(O)C3=CC(=O)[C@@H]4C[C@@H](O)[C@@H](O)C[C@]4(C)[C@H]3CC[C@]12C	none
Cc1cc(NC(=O)C(C)Sc2nnc(NCc3ccco3)s2)no1 (stereo not drawn)	none (no result: EBNA-1 inh)
CC(C)C(=O)Nc1cccc(C(=O)Nc2ccc(S(=O)(=O)Nc3nccs3)cc2)c1	none
CCOc1cc(CNc2ccc(N3CCN(C(C)=O)CC3)cc2)cc(Br)c1OC	none
Cc1ccc(Nc2nc(NCc3ccco3)c3ccccc3n2)cc1	PREPL inh 57.1 | PREPL confirm 44.7
COc1ccc(N2CCN(C(=O)COC(=O)c3oc4ccccc4c3C)CC2)cc1	none (no result: EBNA-1 inh)
O=C1CCc2cc(S(=O)(=O)NC3CCCCC3)ccc2N1	none (no result: EBNA-1 inh)
O=C(NC(=S)Nc1ccccc1N1CCN(C(=O)c2ccccc2)CC1)c1cccs1	none
Cc1ccccc1Cn1c(=N)n(CC(O)c2ccco2)c2ccccc21 (stereo not drawn)	PREPL inh 45 | PREPL confirm inactive
COc1cc(/C=C2\SC(=S)N(CC(=O)O)C2=O)ccc1OS(=O)(=O)c1ccc(C)cc1	none
CN(CC(=O)Nc1ccc(OC(F)(F)F)cc1)C(=O)Cn1c(=O)cnc2ccccc21	none (no result: EBNA-1 inh)
CN1C2C(Br)CCCCN2c2ccc(F)cc2S1(=O)=O (stereo not drawn)	none
COc1cc2[nH]c3c(N4CCN(c5ccccn5)CC4)ncnc3c2cc1OC	PREPL inh 69 | PREPL confirm 69
Cc1ccc(-n2cccc2C(=O)NS(=O)(=O)c2ccc(C)cc2)cc1	none
COc1cc2c(C#N)c(N3CCN(C)CC3)nc(N)c2c(N)n1	PREPL inh 45 | PREPL confirm inactive
CCCCn1c(N)c(N(CCC(C)C)C(=O)C2CC(=O)N(c3ccc(OC)cc3OC)C2)c(=O)[nH]c1=O (stereo not drawn)	none
CN(C)c1ccc(C(CNC(=O)COc2ccc(Cl)cc2)N2CCCC2)cc1 (stereo not drawn)	PREPL inh 67 | PREPL confirm 53
COc1ccc(C2CC(c3cccc(OC)c3)n3nc(N)nc3N2)cc1 (stereo not drawn)	PREPL inh 45.7 | PREPL confirm 52.3
CCCNC(=O)Cn1cnc2sc(C(=O)Nc3ccc4c(c3)OCO4)c(C)c2c1=O	none
O=C(Nc1ccc(F)c([N+](=O)[O-])c1)C(=O)c1c(O)[nH]c2ccccc12	none
Cc1ccc(-n2nc(C(=O)NN)c(C)c(C#N)c2=O)cc1Cl	PREPL inh 66 | PREPL confirm inactive
O=C(NC(=S)Nc1ccc(N2CCN(C(=O)c3ccccc3)CC2)cc1)c1cccs1	PREPL inh 51 | PREPL confirm inactive
CCOC(=O)CCNC(=O)N1CCCC(Cc2ccccc2)(C(=O)OCC)C1 (stereo not drawn)	none
CCOC(=O)N1CCN(c2ncnc3c2[nH]c2ccc(OC)cc23)CC1	none
Cc1nn(-c2ccc(Cl)cc2)c(=O)c2c(C)noc12	none
CC1=Nc2ccccc2/C1=C/c1sc(=O)n(CC(=O)N2CCCC2)c1O	none
